Experimental data published in the supplement of paper PMC9694430.

Columns and labels:
Experiment in all cases: thermal shift delta Tm vs DMSO control; higher = stronger stabilization (binding)
Conditions in all cases: 12.5 µM; protein concentration 2 µM
[1] = system: LOC_OS04G57630-cb004
How it was run: (§1)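 Rice kinase domain constructs, made in E. coli and purified, were placed in 96-well plates at 2 μM in 19.5 μl of 100 mM potassium phosphate pH 7.5, 150 mM NaCl, 10% glycerol and 5 × SYPRO Orange, with compound in DMSO. A temperature ramp from 25°C to 95°C at 0.05°C/s was used for differential scanning fluorimetry. The melting temperature shift is a triplicate mean compared with DMSO-only protein, derived from Boltzmann fits.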

[2] = system: LOC_OS05G07850-cb002
How it was run: as §1

[3] = system: LOC_OS05G16824-cb004
How it was run: as §1

[4] = system: LOC_OS05G28520-cb001
How it was run: as §1

[5] = system: LOC_OS05G30820-cb001
How it was run: as §1

[6] = system: LOC_OS05G43570-cb004
How it was run: as §1

[7] = system: LOC_OS06G16330-cb003
How it was run: as §1

[8] = system: T1, LOC_OS06G22820-cb001
T1 sequence (whole entry): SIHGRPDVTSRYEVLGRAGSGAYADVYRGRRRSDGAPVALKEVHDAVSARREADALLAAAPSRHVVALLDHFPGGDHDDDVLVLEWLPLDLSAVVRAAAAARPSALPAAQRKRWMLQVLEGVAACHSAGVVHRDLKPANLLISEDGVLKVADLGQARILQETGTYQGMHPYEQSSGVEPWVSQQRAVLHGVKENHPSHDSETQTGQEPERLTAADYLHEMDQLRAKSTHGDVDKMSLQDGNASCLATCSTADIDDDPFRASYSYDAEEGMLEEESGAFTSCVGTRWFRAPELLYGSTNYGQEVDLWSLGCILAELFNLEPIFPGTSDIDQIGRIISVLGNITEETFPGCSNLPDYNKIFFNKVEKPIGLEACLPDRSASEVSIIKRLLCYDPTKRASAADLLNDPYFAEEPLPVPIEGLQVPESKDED
How it was run: as §1

[9] = system: LOC_OS07G06570-cb004
How it was run: as §1

[10] = system: LOC_OS07G07230-cb001
How it was run: as §1
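Also: purified Escherichia coli-expressed rice kinase domain construct.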

LOC_OS06G16330-cb003, sequence (as listed by the source): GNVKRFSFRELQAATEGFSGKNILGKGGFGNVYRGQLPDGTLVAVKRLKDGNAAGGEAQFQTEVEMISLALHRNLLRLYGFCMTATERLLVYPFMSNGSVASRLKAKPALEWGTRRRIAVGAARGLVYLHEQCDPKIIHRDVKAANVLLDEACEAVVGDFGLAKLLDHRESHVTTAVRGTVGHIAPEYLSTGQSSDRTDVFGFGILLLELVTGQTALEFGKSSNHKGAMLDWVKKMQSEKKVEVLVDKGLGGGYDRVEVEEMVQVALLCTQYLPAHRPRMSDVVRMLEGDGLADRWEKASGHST

Cn1cc(-c2ccc3nnc(C(F)(F)c4ccc5ncccc5c4)n3n2)cn1
thermal shift delta Tm [1]: 0.16 °C | thermal shift delta Tm [2]: 1.31 °C | thermal shift delta Tm [3]: 0.65 °C | thermal shift delta Tm [4]: 0.54 °C | thermal shift delta Tm [5]: 0.28 °C | thermal shift delta Tm [6]: 0.51 °C | thermal shift delta Tm [7]: 1.54 °C | thermal shift delta Tm [8]: 0.92 °C | thermal shift delta Tm [9]: 1.14 °C | thermal shift delta Tm [10]: -0.03 °C

O=C1Cc2c([nH]c3ccc(Br)cc23)-c2ccccc2N1 [Kenpaullone]
thermal shift delta Tm [1]: 2.67 °C | thermal shift delta Tm [2]: 7.41 °C | thermal shift delta Tm [3]: 3.07 °C | thermal shift delta Tm [4]: 1 °C | thermal shift delta Tm [5]: 2.18 °C | thermal shift delta Tm [6]: 1.21 °C | thermal shift delta Tm [7]: 2.59 °C | thermal shift delta Tm [8]: 0.96 °C | thermal shift delta Tm [9]: -0.23 °C | thermal shift delta Tm [10]: 0.05 °C

C=CC(=O)Nc1cccc(Sc2nc(Nc3ccc(N4CCN(C)CC4)cc3)ncc2Cl)c1
thermal shift delta Tm [1]: 4.52 °C | thermal shift delta Tm [2]: 11.5 °C | thermal shift delta Tm [3]: 7.67 °C | thermal shift delta Tm [4]: 7.81 °C | thermal shift delta Tm [5]: 2.25 °C | thermal shift delta Tm [6]: 0.95 °C | thermal shift delta Tm [7]: 5.61 °C | thermal shift delta Tm [8]: -0.33 °C | thermal shift delta Tm [9]: 0.28 °C | thermal shift delta Tm [10]: 0.95 °C

CN1CCN(c2ccc3nc(-c4c(N)c5c(F)cccc5[nH]c4=O)[nH]c3c2)CC1 [Dovitinib (TKI258) Lactate]
thermal shift delta Tm [1]: 4.11 °C | thermal shift delta Tm [2]: 8.85 °C | thermal shift delta Tm [3]: 14.8 °C | thermal shift delta Tm [4]: 1.89 °C | thermal shift delta Tm [5]: 1.87 °C | thermal shift delta Tm [6]: 0.71 °C | thermal shift delta Tm [7]: 8.12 °C | thermal shift delta Tm [8]: 0.62 °C | thermal shift delta Tm [9]: 1.96 °C | thermal shift delta Tm [10]: 0.72 °C

Cc1ncc(CCCN(C)C)cc1Nc1ncc2c(n1)-c1ccc(C(F)(F)F)cc1NC(=S)C2
thermal shift delta Tm [1]: -0.2 °C | thermal shift delta Tm [2]: -0.13 °C | thermal shift delta Tm [3]: 3.13 °C | thermal shift delta Tm [4]: 0.71 °C | thermal shift delta Tm [5]: 0.52 °C | thermal shift delta Tm [6]: 0.48 °C | thermal shift delta Tm [7]: 0.15 °C | thermal shift delta Tm [8]: 0.79 °C | thermal shift delta Tm [9]: 1.65 °C | thermal shift delta Tm [10]: 0.32 °C

Cc1n[nH]c2ncc(C(=O)N3CCC[C@H]3c3ccc(Cl)cc3)cc12
thermal shift delta Tm [1]: 0.01 °C | thermal shift delta Tm [2]: 0.81 °C | thermal shift delta Tm [3]: -6.54 °C | thermal shift delta Tm [4]: 0.03 °C | thermal shift delta Tm [5]: 0.26 °C | thermal shift delta Tm [6]: 0.19 °C | thermal shift delta Tm [7]: 0.11 °C | thermal shift delta Tm [8]: 0.56 °C | thermal shift delta Tm [9]: 1.74 °C | thermal shift delta Tm [10]: 0.45 °C

O=C(NOCC(O)CO)c1cc(Br)c(F)c(F)c1Nc1ccc(I)cc1F (stereo not given)
thermal shift delta Tm [1]: 0.44 °C | thermal shift delta Tm [2]: 0.69 °C | thermal shift delta Tm [3]: 0.91 °C | thermal shift delta Tm [4]: 0.42 °C | thermal shift delta Tm [5]: 0.68 °C | thermal shift delta Tm [6]: 0.96 °C | thermal shift delta Tm [7]: 0.65 °C | thermal shift delta Tm [8]: 1.13 °C | thermal shift delta Tm [9]: 1.14 °C | thermal shift delta Tm [10]: -0.63 °C

CN1CC(O)C2=C/C(=N/NC(N)=O)C(=O)C=C21 (stereo not given) [Carbazochrome]
thermal shift delta Tm [1]: -0.07 °C | thermal shift delta Tm [2]: 1.06 °C | thermal shift delta Tm [3]: -3.49 °C | thermal shift delta Tm [4]: -0.11 °C | thermal shift delta Tm [5]: 0.11 °C | thermal shift delta Tm [6]: 0.35 °C | thermal shift delta Tm [7]: 0.27 °C | thermal shift delta Tm [8]: 0.09 °C | thermal shift delta Tm [9]: 0.68 °C | thermal shift delta Tm [10]: 0.58 °C

COc1cc(Nc2ncc3c(n2)-c2ccc(Cl)cc2C(c2c(F)cccc2OC)=NC3)ccc1C(=O)O [Alisertib (MLN8237)]
thermal shift delta Tm [1]: -0.1 °C | thermal shift delta Tm [2]: 10.3 °C | thermal shift delta Tm [3]: 5.74 °C | thermal shift delta Tm [4]: 0.02 °C | thermal shift delta Tm [5]: 0.19 °C | thermal shift delta Tm [6]: 0.06 °C | thermal shift delta Tm [7]: 2.21 °C | thermal shift delta Tm [8]: 0.35 °C | thermal shift delta Tm [9]: 0.77 °C | thermal shift delta Tm [10]: 0.11 °C

COc1cc2ncnc(Nc3ccc(Cl)cc3F)c2cc1OC
thermal shift delta Tm [1]: 0.21 °C | thermal shift delta Tm [2]: 10.1 °C | thermal shift delta Tm [3]: 2.13 °C | thermal shift delta Tm [4]: 0.86 °C | thermal shift delta Tm [5]: 0.51 °C | thermal shift delta Tm [6]: 0.29 °C | thermal shift delta Tm [7]: 4.29 °C | thermal shift delta Tm [8]: 0.69 °C | thermal shift delta Tm [9]: 1.37 °C | thermal shift delta Tm [10]: -0.11 °C

C[C@H]1CNC(=O)c2cnn3ccc(nc23)N[C@H](C)c2cc(F)ccc2O1
thermal shift delta Tm [1]: 1.68 °C | thermal shift delta Tm [2]: 10.8 °C | thermal shift delta Tm [3]: 12.5 °C | thermal shift delta Tm [4]: 0.06 °C | thermal shift delta Tm [5]: 0.11 °C | thermal shift delta Tm [6]: 0.56 °C | thermal shift delta Tm [7]: 9.31 °C | thermal shift delta Tm [8]: -0.23 °C | thermal shift delta Tm [9]: 1.57 °C | thermal shift delta Tm [10]: 0.8 °C

CC(C)c1c2cc(-c3ccnc(NC4CCC(NC5CCOCC5)CC4)n3)ccc2nn1C (stereo not given)
thermal shift delta Tm [1]: 1.43 °C | thermal shift delta Tm [2]: 6.4 °C | thermal shift delta Tm [3]: -6.14 °C | thermal shift delta Tm [4]: 0.56 °C | thermal shift delta Tm [5]: 0.45 °C | thermal shift delta Tm [6]: 0.57 °C | thermal shift delta Tm [7]: 3.01 °C | thermal shift delta Tm [8]: 0.19 °C | thermal shift delta Tm [9]: 1.62 °C | thermal shift delta Tm [10]: 0.55 °C

COc1cc2c(c(OC)c1OC)-c1c(cc3c(c1OC)OCO3)CC(C)C(C)C2 (stereo not given) [Schisandrin B (Sch B)]
thermal shift delta Tm [1]: 0.17 °C | thermal shift delta Tm [2]: 1.23 °C | thermal shift delta Tm [3]: -1 °C | thermal shift delta Tm [4]: 0.63 °C | thermal shift delta Tm [5]: 0.52 °C | thermal shift delta Tm [6]: 0.14 °C | thermal shift delta Tm [7]: -0.39 °C | thermal shift delta Tm [8]: 0.43 °C | thermal shift delta Tm [9]: 1.21 °C | thermal shift delta Tm [10]: -0.17 °C

Cn1nccc1Nc1nccc(-c2ccn([C@H](CO)c3ccc(Cl)c(F)c3)c(=O)c2)n1
thermal shift delta Tm [1]: 0.08 °C | thermal shift delta Tm [2]: 2.78 °C | thermal shift delta Tm [3]: -3.01 °C | thermal shift delta Tm [4]: 1.03 °C | thermal shift delta Tm [5]: 0.26 °C | thermal shift delta Tm [6]: 0.16 °C | thermal shift delta Tm [7]: 0.19 °C | thermal shift delta Tm [8]: 0.56 °C | thermal shift delta Tm [9]: 1.22 °C | thermal shift delta Tm [10]: 0.87 °C

N#Cc1c(Oc2ccc(F)c(NC(=O)Cc3cccc(C(F)(F)F)c3)c2)ccc2nc(NC(=O)C3CC3)sc12
thermal shift delta Tm [1]: 0.09 °C | thermal shift delta Tm [2]: 0.32 °C | thermal shift delta Tm [3]: -2.82 °C | thermal shift delta Tm [4]: 0.59 °C | thermal shift delta Tm [5]: 0.49 °C | thermal shift delta Tm [6]: 0.4 °C | thermal shift delta Tm [7]: 0.5 °C | thermal shift delta Tm [8]: 0.74 °C | thermal shift delta Tm [9]: 1.21 °C | thermal shift delta Tm [10]: 0.32 °C

Cc1nc(N)sc1-c1ccnc(Nc2ccc(N3CCOCC3)cc2)n1
thermal shift delta Tm [1]: 2.53 °C | thermal shift delta Tm [2]: 13.4 °C | thermal shift delta Tm [3]: 8.12 °C | thermal shift delta Tm [4]: 0.36 °C | thermal shift delta Tm [5]: 0.56 °C | thermal shift delta Tm [6]: 0.98 °C | thermal shift delta Tm [7]: 6.87 °C | thermal shift delta Tm [8]: 0.66 °C | thermal shift delta Tm [9]: 0.8 °C | thermal shift delta Tm [10]: 0.42 °C

Cn1c(=O)c(F)c(Nc2ccc(I)cc2F)c2c(=O)n(C[C@@H](O)CO)cnc21
thermal shift delta Tm [1]: 0.47 °C | thermal shift delta Tm [2]: 1.59 °C | thermal shift delta Tm [3]: -1.32 °C | thermal shift delta Tm [4]: 0.23 °C | thermal shift delta Tm [5]: 0.72 °C | thermal shift delta Tm [6]: 1.08 °C | thermal shift delta Tm [7]: 0.18 °C | thermal shift delta Tm [8]: 0.76 °C | thermal shift delta Tm [9]: 0.33 °C | thermal shift delta Tm [10]: 0.02 °C

COc1cccc2cc(-c3nc([C@H]4CC[C@H](C(=O)O)CC4)n4ncnc(N)c34)[nH]c12
thermal shift delta Tm [1]: 0.17 °C | thermal shift delta Tm [2]: 3.87 °C | thermal shift delta Tm [3]: -4.58 °C | thermal shift delta Tm [4]: 0.34 °C | thermal shift delta Tm [5]: 0.73 °C | thermal shift delta Tm [6]: 0.5 °C | thermal shift delta Tm [7]: -0.07 °C | thermal shift delta Tm [8]: 0.66 °C | thermal shift delta Tm [9]: 0.52 °C | thermal shift delta Tm [10]: 0.08 °C

CN1CCN(c2cccc(Nc3nc4c(-c5ccc(S(C)(=O)=O)cc5)cccn4n3)c2)CC1
thermal shift delta Tm [1]: 0.63 °C | thermal shift delta Tm [2]: 5.82 °C | thermal shift delta Tm [3]: 6.48 °C | thermal shift delta Tm [4]: 0.11 °C | thermal shift delta Tm [5]: 0.63 °C | thermal shift delta Tm [6]: 0.2 °C | thermal shift delta Tm [7]: 4.09 °C | thermal shift delta Tm [8]: 0.43 °C | thermal shift delta Tm [9]: 0.46 °C | thermal shift delta Tm [10]: -0.02 °C

Cc1cc(C(=O)NOCCO)c(Nc2ccc(I)cc2F)n(C)c1=O
thermal shift delta Tm [1]: 0.11 °C | thermal shift delta Tm [2]: 0.04 °C | thermal shift delta Tm [3]: -9.58 °C | thermal shift delta Tm [4]: -0.17 °C | thermal shift delta Tm [5]: 0.7 °C | thermal shift delta Tm [6]: 0.18 °C | thermal shift delta Tm [7]: -0.11 °C | thermal shift delta Tm [8]: 0.38 °C | thermal shift delta Tm [9]: 1.15 °C | thermal shift delta Tm [10]: 0.15 °C
